Results: PubChem BioAssay (NCI)
This is part of a sample that, as a whole, favours compounds with a hit. Of some 79,000 tested, about 15% had one in any assay. Values without a mark were called inactive. Calls of active or inactive are those of the source. Rule as the data show it: active = growth inhibition above about 70%; inactive = the rest.

Experiments:
[1] = NCI Yeast Anticancer Drug Screen. Data for the rad50 strain (AID 155);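 also: 0% = growth of vehicle-only cultures of the same strain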; conditions: S. cerevisiae rad50 strain growth inhibition; at 50.0 µM; hits give high values
How it was run: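 Compounds were tested on a yeast strain with an engineered DNA damage repair alteration; the reported value is growth inhibition normalised to vehicle treatment.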

[2] = NCI Yeast Anticancer Drug Screen. Data for the mec2-1 strain (AID 157); conditions: S. cerevisiae mec2-1 strain, at 50.0 µM, hits give high values
How it was run: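 Mutant yeast (mec2-1) grown with compound; growth inhibition relative to vehicle control reported.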

[3] = NCI Yeast Anticancer Drug Screen. Data for the sgs1 mgt1 strain (AID 161);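 also: 0% = growth of cultures given vehicle only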; conditions: S. cerevisiae sgs1 mgt1 strain, at 50.0 µM, hits give high values
How it was run: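 Compounds are added to genetically altered yeast, and growth is compared with cultures given vehicle alone to give percent inhibition.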

[4] = NCI Yeast Anticancer Drug Screen. Data for the cln2 rad14 strain (AID 165);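 also: 0% = growth equal to vehicle treated cultures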; conditions: S. cerevisiae cln2 rad14 strain, at 50.0 µM, hits give high values
How it was run: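 Readout is yeast growth inhibition versus vehicle-treated controls, using a strain with cln2 and rad14 alterations exposed to compound.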

[5] = NCI Yeast Anticancer Drug Screen. Data for the bub3 strain (AID 167); conditions: S. cerevisiae bub3 mutant strain, at 50.0 µM, hits give high values
How it was run: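 Growth of a checkpoint-deficient yeast mutant is measured after compound exposure. Values represent inhibition relative to vehicle.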

[6] = NCI Yeast Anticancer Drug Screen. Data for the mlh1 rad18 strain (AID 175); conditions: S. cerevisiae mlh1 rad18 strain growth inhibition; at 50.0 µM; hits give high values
How it was run: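 Genetically defined yeast (DNA repair-deficient) exposed to compounds; growth inhibition determined relative to vehicle.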

Row | Compound | growth inhibition [1] | growth inhibition [2] | growth inhibition [3] | growth inhibition [4] | growth inhibition [5] | growth inhibition [6]
1 | CCCCCCCCCCCCCCCC(=O)Nc1ccc(C(=O)C[n+]2ccc3c(NC(=O)CCC(=O)OC)cccc3c2)cc1 | 3.4% | -12.2% | 3% | -0.95% | 8.55% | -10.6%
2 | NC(N)=NCCCc1ccccc1 | 7.05% | 7.25% | 0.8% | 1.85% | 4% | -3.55%
3 | O=C(O)c1ccc(C(=O)c2ccccc2)c(C(=O)O)c1 | -4.05% | -1.8% | -19.3% | -8.7% | -62.9% | -17.4%
4 | CC1=CC(=O)C(=O)C2=C1OC1(C2)C(C)CCC2C3(C)CCC(O)C(C)(C)C3CCC21C (stereo unspecified) | 86.5% (active) | 89.8% (active) | 89.1% (active) | 88.2% (active) | 86.3% (active) | 87.2% (active)
5 | COc1ccc2nc3ccccc3c(NCCCN(C)C)c2c1 | 33.7% | 41.1% | 36.5% | 60.1% | 6.65% | 12.3%
6 | CCCCCCCCc1cc(CN(C)C)c(O)c(C(C)(C)CC(C)(C)C)c1 | -13.7% | 2.35% | 27.3% | 16.7% | 16% | 8.3%
7 | Nc1nc(N)c(Nc2ccc(Cl)cc2)c(Cl)n1 | 50% | 29.2% | 66.3% | 35.2% | 40.9% | 50.5%
8 | O=C(c1ccc(Cl)c(Cl)c1)N1CCCCC1 | -1.25% | -7% | 13.8% | -48.5% | -12.5% | -6.25%
9 | CCCCCCCCCCCC(=O)OCC | 26.8% | 22.4% | 8.45% | 25.2% | 9.15% | 8.7%
10 | NCCNCCCCCCCCCCCCOS(=O)(=O)O | -32.8% | -23.6% | -6.35% | -15.3% | -25% | -11.4%
11 | O=C(/C=C(\N=P(c1ccccc1)(c1ccccc1)c1ccccc1)C(F)(F)C(F)(F)C(F)(F)C(F)(F)C(F)(F)C(F)(F)C(F)(F)F)c1ccccc1 | -16.1% | -13.2% | -17.3% | 0.65% | 14.2% | -3%
12 | CCCCCCCCCCCCCCCCCCC(CO)CO | -22.4% | -20.6% | -8.65% | -45% | -10.2% | 1.8%
13 | CN(C)CCN1CC2C3CCCCC3=C3CCCCC3C2C1 (stereo unspecified) | -0.45% | 10.1% | 31.9% | -24.4% | 23.8% | 37.9%
14 | NC(CS(N)(=O)=O)C(=O)O (stereo unspecified) | -6.3% | -3.75% | -1.05% | -51.5% | -3.2% | 2.8%
15 | COc1ccccc1NC(=O)c1nc2ccc([N+](=O)[O-])cc2nc1C | 21.4% | 19.1% | 1.65% | 15.4% | 33.9% | 20.4%
16 | CCOC(=O)CC(=O)CC | 8.5% | -16.6% | -18.8% | 7.55% | -6.45% | 3.25%
17 | COC(=O)c1cc(C)c(C(=O)O)c(C)c1 | 13% | 22.5% | 26.6% | 16.3% | 3.9% | 14.9%
18 | O=S1(=O)CC(N2CCCCC2)C=C(c2ccccc2)O1 (stereo unspecified) | 37.1% | 0.25% | 14.3% | 15.2% | 12.7% | 34.2%
19 | CC1(C)CC(=O)c2c(N)n[nH]c2C1 | -0.35% | 3.1% | -8.55% | -2.2% | 1.35% | -15%
20 | COC(=O)NC1(NC(=O)OC)NC(=O)c2cc(OC)c(OC)cc2N1 | 6.25% | -10.4% | 27.4% | -16.5% | 6.55% | 5.75%
21 | CSc1nc(-c2ccc(Cl)cc2)c(C#N)c(=O)n1C1OC(COC(C)=O)C(OC(C)=O)C(OC(C)=O)C1OC(C)=O (stereo unspecified) | -0.55% | -5.75% | 16.6% | 21.2% | -36% | 23.2%

Row | Compound | growth inhibition [1] | growth inhibition [2] | growth inhibition [3] | growth inhibition [4] | growth inhibition [5] | growth inhibition [6]
22 | Cc1ccc(C(=O)NO)cc1 | 28.8% | -5.6% | 7.65% | -4.65% | 13.8% | 17.5%
23 | CCN(CC)CCN(C(=O)c1ccc(F)cc1)c1ccccc1N | -13.2% | -34.1% | -23.6% | -11.9% | 3.85% | -23.6%
24 | Cc1ccccc1C(=O)N(C(C)C)C(C)C | 12.8% | -6.45% | 7.2% | -12.6% | 15.2% | 1%
25 | N#C/C(=N/Nc1ccccc1)c1ccccc1 | 6.5% | 9.1% | -12.1% | -11.2% | 1.85% | -7.95%
26 | CN1C(=O)c2ccccc2CC12c1ccccc1C(=O)N2C (stereo unspecified) | 2.8% | -13.6% | 22.9% | -0.55% | 15.9% | 4.45%
27 | CCOC(=O)C(C(=O)OCC)c1cc(-c2cc3ccccc3o2)oc(=O)c1C#N | 47.7% | 20.5% | 10.2% | 15.8% | -4.15% | 30.1%
28 | O=C1C(Br)=C(c2ccccc2)C(c2ccccc2)=C1c1ccccc1 | 45.6% | 25.9% | 51% | 21.9% | 22.7% | 55%
29 | NC(CCSc1ccccc1)C(=O)O (stereo unspecified) | -0.7% | 8.35% | -9.85% | -34.5% | -29.3% | -5.45%
30 | O=S(=O)(O)C(O)C(F)(F)C(F)(F)C(F)(F)F (stereo unspecified) | 16.2% | -1.75% | 22.9% | -37.8% | -30.6% | 19.9%
31 | CN(c1ccc(Cl)cc1)S(=O)(=O)c1ccc([N+](=O)[O-])cc1 | -13.2% | -23.5% | 23.4% | 32.4% | 38% | -5.9%
32 | CC1=CC(=O)/C(=C/N2CCNC2=S)C(=O)O1 | -24.6% | -20.6% | 1.3% | 5.65% | -31.3% | 4.7%
33 | Clc1cccc2nc(-c3ccccn3)n(CCc3ccncc3)c12 | 90% (active) | 51.1% | 84.7% (active) | 60.6% | 74.7% (active) | 86.2% (active)
34 | CCN(CC)/[N+]([O-])=N/OCC(C)O (stereo unspecified) | 18.4% | -3.45% | -3.85% | 8.35% | 0.55% | -12.5%
35 | Fc1ccc(N=C2c3ccccc3-c3ccccc32)cc1 | 6.35% | -1.9% | -0.25% | 5.3% | 1.65% | 1.15%
36 | CC(C)(C)N(C/C=C/CN(Cc1ccccc1)Cc1ccccc1)C(C)(C)C | 32.8% | 16.2% | 25.6% | 10.8% | 19.8% | 22.7%
37 | CC(C)=CCNc1ncnc2c1c(C#N)cn2C1OC(CO)C(O)C1O (stereo unspecified) | -1.2% | -23.7% | -23.4% | 15.7% | -17.5% | -5.95%
38 | CCOC(=O)N1C2C(c3ccccc3)=NC(C)(C)N2C(c2ccc([N+](=O)[O-])cc2)N1C(=O)OCC (stereo unspecified) | 17.9% | -7% | -4.55% | 15.2% | -2.2% | -2.9%
39 | O=c1c2ccccc2c(Cc2ccccc2)nn1C1CCCCCC1 | -14.2% | 2% | 30.9% | -29.5% | 27.1% | 16.1%
40 | CCC12CC(=O)CCC1CCc1ccc(OC)c(OC)c12 (stereo unspecified) | -14.6% | 15.9% | -2.4% | -7.2% | 18.4% | 22.2%
41 | N#CCc1ccccc1-c1ccccc1 | 2.45% | -8.2% | 11.4% | -45.5% | 5.6% | -9.75%
